An excerpt weighted towards active compounds, which were near 3.9% of everything screened.
HSF-1 act – increases HSF-1 driven luciferase reporter signal; NIH3T3-HGL HSF-1 luciferase reporter, MG132, 8 h; 100% = twice DMSO control signal; activation, % at 9 µM; hit rate 1.7% among 300,000; AID 504408;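 active = mean replicate activation of at least 50% with a set share of replicates each reaching 50%; inconclusive = only one of those two conditions met; inactive = mean below 50% and too few replicates reaching it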
Wnt act – Wnt/beta-catenin pathway activation | activation, % at 9.35 µM | Wnt/beta-catenin reporter cell assay, activator, plate reader | hit rate 1.2% among 300,000 | AID 743398; in the data active = activation above about 30%, passing the limit was not always enough; inconclusive = no clear call, values can overlap the other calls
MITF act – MITF TRPM1 promoter activation in melanoma cells; SK-MEL-5 TRPM1-promoter luciferase, 24 h; % of positive control, neutral wells = 0; activation, % at 12.5 µM; hit rate 0.75% among 300,000; AID 588334;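 active = mean activation of at least 80% with every replicate also reaching 80%; inconclusive = mean reaches 80% but some replicate falls short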
esBAF inh – inhibitors of esBAF chromatin remodeling in mouse ES cells. Bmi1-luciferase knock-in reporter, 24 h; 100% = twice the neutral-well signal. reporter increase, % at 12.5 µM. hit rate 2% among 350,000. AID 602393; in the data active = activation above about 40%; inconclusive = no clear call, values can overlap the other calls;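 also: a rise in the Bmi1 reporter signal indicates esBAF inhibition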
HSF1 inh – HSF1 inhibition; NIH3T3-HGL HSE-luciferase, MG132-induced, luminescence 8 h; active compounds read low; activity change, negative = inhibition, % at 7.5 µM (by protocol); hit rate 0.77% among 300,000; AID 2098;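 active = more than half of replicate wells show activity change below -50%, luminescence cut by over half; inconclusive = some wells, but at most half, below -50%; inactive = no replicate well below -50%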;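 also: luciferase reports HSF-1 transcriptional activity via heat shock element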
A number is an active result; i = inactive; ? = inconclusive; nt = not tested or not shown.

SMILES	HSF-1 act	Wnt act	MITF act	esBAF inh	HSF1 inh
COCC(=O)N(C[C@@H]1N[C@@H](CO)[C@@H]1c1ccc(-c2cccnc2)cc1)C(C)C	nt	nt	nt	i	nt
C[C@@H]1CN([C@H](C)CO)S(=O)(=O)c2ccc(C#C[C@@H](C)O)cc2O[C@@H]1CN(C)C(=O)Nc1ccccc1	nt	nt	nt	i	nt
Cn1cnc(S(=O)(=O)N[C@@H]2C=C[C@@H](CC(=O)NCC3CCCCC3)O[C@H]2CO)c1	nt	nt	nt	i	nt
CCCc1cc(=O)n2[nH]c(-c3ccc(Cl)cc3)cc2n1	64	i	nt	i	i
O=C(C[C@H]1C[C@H]2c3cc(NC(=O)c4ccc5c(c4)OCO5)ccc3O[C@H]2[C@@H](CO)O1)NCCN1CCCCC1	nt	nt	nt	i	nt
COC(=O)CCN1CCc2cc(N=Nc3ccc([N+](=O)[O-])cc3)ccc21	i	i	nt	nt	-63
CCC1CCCCN1C(=O)CSc1nnc(-c2ccc(Cl)cc2)o1 (stereo unspecified)	i	i	nt	i	i
O=C(O)c1cc(-c2cccc3ccccc23)nc2ccccc12	i	i	i	i	-88
CC(=O)Nc1ccc(C(=O)COC(=O)c2cccs2)c(F)c1	nt	57	127	68	nt
Nc1cc(Cl)ccc1C(=O)OCC(=O)N1CCCCCC1	nt	i	i	52.7	nt
O=C1CCC(=O)N1CNc1ccccn1	i	i	nt	i	-70
c1ccc(-c2nnc(-c3ccccc3)o2)cc1	i	nt	i	i	i
CCOC(=O)CNC(=O)c1sc(NC(=O)c2cccc(F)c2)nc1C	i	nt	i	54	i
COc1ccc(NC(=O)Nc2ccc3c(c2)C(=O)N([C@@H](C)CO)C[C@@H](C)[C@H](CN(C)C(=O)Nc2cccc4ccccc24)OCCCC[C@H](C)O3)cc1	nt	nt	nt	i	nt
CO[C@H]1CN(C)C(=O)c2cc(NC(=O)C3CC3)ccc2OC[C@H](C)N(CC2CC2)C[C@H]1C	nt	nt	nt	i	nt
COc1ccccc1OCc1cc(C(=O)N2CC3C[C@@H]4CC2C[C@H](C3)C4)no1	i	i	89	63	i
CC(=O)Nc1ccccc1OC(C)C(=O)N1CC(C)CC(C)C1 (stereo unspecified)	113.6	i	i	i	i
CCCCN1C(=O)/C(=C2\SC(N3CCCCC3)=NC2=O)c2ccccc21	51	i	107	51	i
COc1ccc(N/C(C)=C/C(=O)c2ccccc2)cc1	i	i	120	nt	i
CCCc1cc(C(=O)Nc2cc(Cl)ccc2O)no1	i	i	?	83	i
O=C(CS(=O)(=O)c1ccccc1)c1cc2ccccc2oc1=O	57	nt	i	i	i
O=C1c2ccccc2C(=O)N1CCSc1nncs1	i	nt	i	i	i
COc1ccc(/C=C/C(=O)NC(=S)Nc2ccccc2)cc1OC	i	i	i	i	i
Fc1ccc(CNCc2ccccc2Cl)cc1	i	34	i	nt	-53
Cc1ccccc1-c1cnc2c(c1)C(=O)N([C@H](C)CO)C[C@@H](C)[C@H](CN(C)C(=O)c1ccc(F)cc1)O2	nt	nt	nt	i	nt
SMILES	HSF-1 act	Wnt act	MITF act	esBAF inh	HSF1 inh
CC(=O)Nc1cccc(NC(=O)c2cccc3cccnc23)c1	i	i	i	i	i
O=C(/C=C/c1cccc(Cl)c1)Nc1ccncc1	i	nt	i	i	i
O=C(CCC(=O)N1CCN(c2ccc(F)cc2)CC1)N1CCN(c2ccc(F)cc2)CC1	i	i	i	i	i
S=c1nc(COc2ccccc2)[nH]c2ccccc12	i	i	i	68.0	i
CN1CCN(C(=O)C[C@H]2CC[C@H]3[C@@H](COC[C@@H](O)CN3S(=O)(=O)c3cccc(F)c3)O2)CC1	nt	nt	nt	i	nt
O=C(Cc1ccncc1)NCC[C@@H]1CC[C@@H](NC(=O)Nc2ccc(Cl)cc2)[C@@H](CO)O1	nt	nt	nt	i	nt
C[C@@H]1CCCCO[C@@H](CN(C)C(=O)Nc2cccc3ccccc23)[C@H](C)CN([C@H](C)CO)C(=O)c2cc(NC(=O)CCCN(C)C)ccc2O1	nt	nt	nt	i	nt
Cc1cccc(C(=O)N=c2sccn2C)c1[N+](=O)[O-]	i	i	100	56	i
O=C(NCc1ccccn1)c1cc(-c2ccc(-c3ccccc3)cc2)nc2ccccc12	84	i	i	45	i
Cc1ccc2nc(-c3ccc(NS(=O)(=O)c4ccc(F)c(F)c4)cc3)sc2c1	i	38	i	nt	i
C[C@H](CO)N1C[C@H](C)[C@@H](CN(C)Cc2ccncc2)Oc2ccc(NS(=O)(=O)c3ccccc3)cc2C1=O	nt	nt	nt	i	nt

Bioassay records (PubChem)
